Measurements as given in PubChem BioAssay (Tox21).
Inconclusive results are not listed. The source made the active and inactive calls. Unless noted, calls come from the whole dose curve; as a rule, active = well fitted curve in the direction sought with a large enough effect in the repeat runs; inconclusive = weak or mixed curves; inactive = no such curve, though single readings can be large; an effect the other way counts as inactive or inconclusive.

Experiments:
[1] = qHTS assay to identify small molecule antagonists of the sonic hedgehog signaling (Shh) pathway (AID 1259369; calls by dose curve; note: nearly all actives have a fitted effect of over 45% in size)
How it was run: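 Read-out is luminescence from a firefly luciferase gene controlled by the Gli1 response element, in 3T3Gli1-Luc cells pre-incubated 4hr then exposed to compounds and conditioned medium for 24hr.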

[2] = biological target: Estrogen receptor beta (Homo sapiens) (UniProt Q92731); experiment: qHTS assay to identify small molecule agonists of the estrogen receptor beta (ER-beta) signaling pathway (AID 1259377; active = well fitted activation curve with a large enough effect in the signal ratio in the repeat runs, not every such curve was filed as active; the % refers to the signal ratio)
Sequence of Estrogen receptor beta (Homo sapiens) (Q92731 whole entry, looked up): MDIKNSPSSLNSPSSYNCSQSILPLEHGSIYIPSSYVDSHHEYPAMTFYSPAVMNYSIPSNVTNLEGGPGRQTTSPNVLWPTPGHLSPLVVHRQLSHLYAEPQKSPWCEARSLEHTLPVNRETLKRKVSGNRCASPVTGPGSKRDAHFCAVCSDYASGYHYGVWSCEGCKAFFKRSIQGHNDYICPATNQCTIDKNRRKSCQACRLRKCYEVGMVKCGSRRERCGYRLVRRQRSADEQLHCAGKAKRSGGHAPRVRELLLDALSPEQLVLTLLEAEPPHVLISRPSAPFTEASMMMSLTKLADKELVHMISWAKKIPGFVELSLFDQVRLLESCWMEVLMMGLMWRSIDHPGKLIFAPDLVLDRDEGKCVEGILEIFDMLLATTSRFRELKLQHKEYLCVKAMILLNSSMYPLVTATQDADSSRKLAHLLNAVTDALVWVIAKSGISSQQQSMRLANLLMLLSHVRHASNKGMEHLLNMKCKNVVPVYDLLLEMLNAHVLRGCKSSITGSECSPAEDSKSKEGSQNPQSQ
How it was run: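 Measured by fluorescence intensity from a B/G FRET beta-lactamase substrate (2 h, room temperature) in ER-beta-UAS-bla HEK293T cells treated with DMSO-dissolved compounds for 16 hr at 37C and 5% CO2.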

[3] = qHTS assay to identify small molecule agonists of the androgen receptor (AR) signaling pathway in the presence of an antagonist - cell viability counter screen (AID 1259379);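 note: MDA-kb2 human breast cancer cells carrying an MMTV luciferase reporter; series mostly up to about 92 µM; nearly all actives have a fitted effect of over 25% in size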
How it was run: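 Each compound was tested at 15 concentrations on MDA-kb2 cells in the presence of 3.0uM nilutamide. Viability was measured by CellTiter-Fluor fluorescence after a 16 hr incubation at 37C in a CO2-free atmosphere.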

[4] = qHTS assay to identify small molecule agonists of the estrogen receptor beta (ER-beta) signaling pathway - cell viability counter screen (AID 1259380); note: nearly all actives have a fitted effect of over 30% in size
How it was run: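 Compounds dissolved in DMSO were pin-transferred onto ER-beta-UAS-bla HEK293T cells that had settled 6 hr, and exposure ran 16 hr at 37C. Following the reporter read, CellTiter-Glo luminescence after 30 min at room temperature indicated cytotoxicity.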

[5] = qHTS assay to identify small molecule antagonists of the estrogen receptor beta (ER-beta) signaling pathway - cell viability counter screen (AID 1259382); note: series mostly up to about 92 µM; nearly all actives have a fitted effect of over 55% in size
How it was run: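 CellTiter-Glo ATP luminescence measured after the LiveBLAzer read in the same wells; ER-beta-UAS-bla HEK293T cells, 16 hr compound treatment with 1nM 17-beta-estradiol agonist at 37C, 5% CO2.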

[6] = biological target: Thyrotropin receptor (Homo sapiens) (UniProt P16473); experiment: qHTS assay to identify small molecule antagonists of the thyroid stimulating hormone receptor (TSHR) signaling pathway (AID 1259385; calls by dose curve; note: nearly all actives have a fitted effect of over 20% in size)
Sequence of Thyrotropin receptor (Homo sapiens) (P16473 whole entry, looked up): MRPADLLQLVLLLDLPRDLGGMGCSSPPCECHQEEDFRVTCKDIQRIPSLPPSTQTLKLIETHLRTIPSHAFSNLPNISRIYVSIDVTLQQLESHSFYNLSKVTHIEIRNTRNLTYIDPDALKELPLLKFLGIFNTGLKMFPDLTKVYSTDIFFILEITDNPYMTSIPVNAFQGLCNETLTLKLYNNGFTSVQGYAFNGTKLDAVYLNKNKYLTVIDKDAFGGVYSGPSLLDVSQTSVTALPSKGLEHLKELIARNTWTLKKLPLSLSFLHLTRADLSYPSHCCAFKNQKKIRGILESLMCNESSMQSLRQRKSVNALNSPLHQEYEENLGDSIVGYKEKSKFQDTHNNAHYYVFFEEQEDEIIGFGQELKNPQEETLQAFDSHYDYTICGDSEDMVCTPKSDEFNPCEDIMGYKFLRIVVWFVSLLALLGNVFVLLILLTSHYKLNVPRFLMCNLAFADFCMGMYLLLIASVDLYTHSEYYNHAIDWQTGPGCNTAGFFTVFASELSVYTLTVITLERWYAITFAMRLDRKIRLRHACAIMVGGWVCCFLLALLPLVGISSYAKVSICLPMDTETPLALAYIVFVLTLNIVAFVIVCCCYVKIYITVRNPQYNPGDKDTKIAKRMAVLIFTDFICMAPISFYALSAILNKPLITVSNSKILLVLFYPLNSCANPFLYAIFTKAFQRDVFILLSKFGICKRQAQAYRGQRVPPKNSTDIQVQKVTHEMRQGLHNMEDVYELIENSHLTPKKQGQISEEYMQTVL
How it was run: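 TSHR-HEK293 cells were plated and held 18 h at 37C/5% CO2, then given compound plus Ro20-1724 and stimulated with TSH at 1.5 ng/mL final. After 30 min at room temperature, cAMP was detected with cAMP-d2/anti-cAMP-cryptate (1 h) by fluorescence.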

[7] = qHTS assay to identify small molecule agonists of the estrogen receptor alpha (ER-alpha) signaling pathway in the presence of an antagonist - cell viability counter screen (AID 1259386);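 note: series mostly up to about 92 µM; cells exposed to compounds for 22 h at 37 °C before the viability read; nearly all actives have a fitted effect of over 30% in size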
How it was run: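 Using estrogen-depleted VM7Luc4E2 cells, the 15-concentration compound series was applied together with 10.0nM ICI-182,780 and incubated 22hr at 37C/5% CO2. Cell viability was then scored by CellTiter-Fluor.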

[8] = biological target: Progesterone receptor (Homo sapiens) (UniProt P06401); experiment: qHTS assay to identify small molecule agonists of the progesterone receptor (PR) signaling pathway (AID 1346784; calls by dose curve; note: nearly all actives have a fitted effect of over 30% in size)
Sequence of Progesterone receptor (Homo sapiens) (P06401 whole entry, looked up): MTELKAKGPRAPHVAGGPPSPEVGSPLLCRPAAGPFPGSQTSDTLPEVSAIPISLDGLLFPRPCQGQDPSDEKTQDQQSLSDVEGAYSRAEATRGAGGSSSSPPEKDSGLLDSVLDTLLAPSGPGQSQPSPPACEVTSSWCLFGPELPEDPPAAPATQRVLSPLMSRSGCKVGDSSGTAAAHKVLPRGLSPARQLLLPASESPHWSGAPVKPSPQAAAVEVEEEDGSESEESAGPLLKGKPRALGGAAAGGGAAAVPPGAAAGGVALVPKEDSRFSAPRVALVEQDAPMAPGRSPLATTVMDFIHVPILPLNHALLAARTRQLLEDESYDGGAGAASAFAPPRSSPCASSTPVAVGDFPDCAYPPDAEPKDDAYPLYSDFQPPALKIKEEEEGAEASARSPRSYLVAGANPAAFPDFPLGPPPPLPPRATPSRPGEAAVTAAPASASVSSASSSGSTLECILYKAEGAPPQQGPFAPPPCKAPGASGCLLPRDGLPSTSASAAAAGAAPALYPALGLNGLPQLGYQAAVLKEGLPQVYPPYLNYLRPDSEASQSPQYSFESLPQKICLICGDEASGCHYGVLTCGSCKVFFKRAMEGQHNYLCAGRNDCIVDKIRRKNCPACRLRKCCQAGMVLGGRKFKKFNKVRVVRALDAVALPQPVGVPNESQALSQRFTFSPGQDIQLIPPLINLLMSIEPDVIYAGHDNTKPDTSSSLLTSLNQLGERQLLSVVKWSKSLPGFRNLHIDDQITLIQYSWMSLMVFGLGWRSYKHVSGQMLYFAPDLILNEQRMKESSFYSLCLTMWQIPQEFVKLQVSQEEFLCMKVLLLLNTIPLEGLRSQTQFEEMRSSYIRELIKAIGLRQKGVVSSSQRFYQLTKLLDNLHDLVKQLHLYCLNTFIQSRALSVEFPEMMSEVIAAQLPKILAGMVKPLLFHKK
How it was run: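 The screen uses PR-UAS-bla HEK 293T cells in charcoal-stripped serum (2%). Compounds are applied for 16 hr at 37C after a 6 hr pre-incubation, and reporter activity is detected with a FRET beta-lactamase substrate after 2 hr at room temperature.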

[9] = biological target: Progesterone receptor (Homo sapiens) (UniProt P06401); experiment: qHTS assay to identify small molecule antagonists of the progesterone receptor (PR) signaling pathway (AID 1346795; active = well fitted inhibition curve with a large enough effect in the signal ratio in the repeat runs, not every such curve was filed as active; the % refers to the signal ratio)
How it was run: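 After 6 hr plating at 37C in 2% stripped-serum medium, PR-UAS-bla HEK293T cells got compounds, then 1 nM R5020. Sixteen hours later, LiveBLAzer substrate was applied for 2 hr at room temperature and fluorescence was recorded.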

[10] = qHTS assay to identify small molecule antagonists of the progesterone receptor (PR) signaling pathway - cell viability counter screen (AID 1346798); note: series mostly up to about 92 µM; nearly all actives have a fitted effect of over 50% in size
How it was run: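 Viability was determined by ATP-based luminescence (CellTiter-Glo) in PR-UAS-bla HEK293T cells cultured in 2% charcoal-stripped serum and incubated 16 hr with compounds under R5020 stimulation.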

[11] = qHTS assay to identify small molecule agonists of the progesterone receptor (PR) signaling pathway - cell viability counter screen (AID 1346799; calls by dose curve; note: nearly all actives have a fitted effect of over 45% in size)
How it was run: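 Viability was scored by ATP luminescence (CellTiter-Glo, 30 min, room temperature) in the same wells used for the reporter readout, after 16 hr compound exposure of PR-UAS-bla HEK293T cells.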

[12] = qHTS assay to identify small molecule antagonists of the TGF-beta/Smad signaling pathway - cell viability counter screen (AID 1346824); note: nearly all actives have a fitted effect of over 50% in size; note: potency is the fitted concentration of half-maximal effect
How it was run: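 SBE-bla HEK 293T cells were plated overnight at 37 C, then given compounds in DMSO plus TGF-beta1 (added as 0.25 ng/mL solution) for 5 hr. After the bla read, CellTiter-Glo was added to the same wells and luminescence read after 30 min at room temperature.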

[13] = qHTS assay to identify small molecule agonists of the TGF-beta/Smad signaling pathway - cell viability counter screen (AID 1346829); note: top concentration of the series differs between compounds; nearly all actives have a fitted effect of over 45% in size
How it was run: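 In parallel with the Smad reporter read, viability of HEK 293T cells stably carrying SBE-bla is quantified by ATP luminescence following 5 hr compound treatment.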

[14] = qHTS assay to identify small molecule agonists of the TGF-beta/Smad signaling pathway (AID 1346859; active = well fitted activation curve with a large enough effect in the signal ratio in the repeat runs, not every such curve was filed as active; the % refers to the signal ratio; note: series mostly up to about 77 µM)
How it was run: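 Dual-wavelength fluorescence (460/530 nm emission) quantified beta-lactamase expression under the Smad binding element in HEK 293T cells following 5 hr compound treatment at 37 C.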

[15] = Human pregnane X receptor (PXR) small molecule agonists, qHTS cell viability counter screen (AID 1346977); note: nearly all actives have a fitted effect of over 50% in size
How it was run: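 HepG2 cells stably carrying the PXR-Luc reporter are cultured with 5% charcoal-stripped FBS and treated with compounds for 24hr. CellTiter-Fluor is added at 23hr and fluorescence is read after 1hr.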

[16] = biological target: Estrogen receptor (Homo sapiens) (UniProt P03372); experiment: qHTS assay to identify small molecule agonists of the estrogen receptor alpha (ER-alpha) signaling pathway in the presence of an antagonist (AID 1259383; calls by dose curve; note: top concentration of the series differs between compounds; nearly all actives have a fitted effect of over 15% in size)
Sequence of Estrogen receptor (Homo sapiens) (P03372 whole entry, looked up): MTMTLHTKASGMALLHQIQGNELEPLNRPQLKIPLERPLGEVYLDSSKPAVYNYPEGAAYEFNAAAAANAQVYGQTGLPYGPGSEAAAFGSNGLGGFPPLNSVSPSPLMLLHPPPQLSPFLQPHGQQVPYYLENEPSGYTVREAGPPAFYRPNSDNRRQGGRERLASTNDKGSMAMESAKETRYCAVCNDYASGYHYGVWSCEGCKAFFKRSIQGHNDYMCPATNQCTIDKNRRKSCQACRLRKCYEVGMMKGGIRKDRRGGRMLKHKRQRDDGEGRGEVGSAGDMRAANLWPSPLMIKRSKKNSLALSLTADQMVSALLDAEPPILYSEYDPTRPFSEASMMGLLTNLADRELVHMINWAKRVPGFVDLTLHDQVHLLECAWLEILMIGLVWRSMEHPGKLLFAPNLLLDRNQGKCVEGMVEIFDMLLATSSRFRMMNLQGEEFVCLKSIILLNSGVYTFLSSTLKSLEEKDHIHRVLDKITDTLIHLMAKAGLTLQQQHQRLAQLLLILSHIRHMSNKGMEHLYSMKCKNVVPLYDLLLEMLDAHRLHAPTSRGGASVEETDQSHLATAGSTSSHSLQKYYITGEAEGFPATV
How it was run: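 Luminescent ERE-luciferase reporter, VM7Luc4E2 cells (endogenous ER-alpha); 10.0nM ICI-182,780 final; 15-point compound titration; 22hr at 37C; ONE-Glo, 30min RT.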

[17] = qHTS assay to identify small molecule agonists or antagonists of the thyroid stimulating hormone receptor (TSHR) signaling pathway - wild type cell line counter screen (AID 1259384; calls by dose curve)
How it was run: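 Wild-type HEK293 cells were plated 18 h at 37 C/5% CO2, pin-dosed with compound plus Ro20-1724 medium, held 30 min at room temperature, then given cAMP-d2 and anti-cAMP-cryptate; fluorescence was read after 1 h. Fifteen concentrations, triplicate.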

[18] = biological target: Thyrotropin-releasing hormone receptor (Homo sapiens) (UniProt P34981); experiment: qHTS assay to identify small molecule agonists of the thyrotropin-releasing hormone receptor (TRHR) signaling pathway (AID 1346891; calls by dose curve;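 note: HEK293 cells expressing TRHR with calcium dye readout; series mostly up to about 58 µM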)
Sequence of Thyrotropin-releasing hormone receptor (Homo sapiens) (P34981 whole entry, looked up): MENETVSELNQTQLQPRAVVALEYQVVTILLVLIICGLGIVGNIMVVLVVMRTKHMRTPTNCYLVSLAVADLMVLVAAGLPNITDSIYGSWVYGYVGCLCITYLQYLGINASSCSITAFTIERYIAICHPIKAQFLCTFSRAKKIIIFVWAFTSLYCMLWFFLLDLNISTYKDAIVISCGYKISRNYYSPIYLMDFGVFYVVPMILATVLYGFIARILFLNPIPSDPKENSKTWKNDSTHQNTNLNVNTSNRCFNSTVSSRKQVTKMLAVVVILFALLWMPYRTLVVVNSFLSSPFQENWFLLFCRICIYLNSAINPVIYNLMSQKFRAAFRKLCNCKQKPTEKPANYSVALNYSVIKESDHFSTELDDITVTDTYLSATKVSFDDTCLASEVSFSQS
How it was run: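 Kinetic fluorescence (3 min, 1 s intervals) reported intracellular calcium after compound transfer onto TRHR-Hek293 cells pre-loaded with dye for 2 h at 37 °C.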

[19] = biological target: Thyrotropin-releasing hormone receptor (Homo sapiens) (UniProt P34981); experiment: qHTS assay to identify small molecule antagonists of the thyrotropin-releasing hormone receptor (TRHR) signaling pathway (AID 1346877; active = well fitted inhibition curve with a large enough effect in the repeat runs, not every such curve was filed as active; note: series mostly up to about 51 µM)
How it was run: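 Calcium signal in dye-loaded TRHR/HEK293 cells; compounds added 5 min before TRH (1 nM final); fluorescence monitored 3 min at 1 s steps.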

[20] = biological target: Estrogen receptor beta (Homo sapiens) (UniProt Q92731); experiment: qHTS assay to identify small molecule antagonists of the estrogen receptor beta (ER-beta) signaling pathway (AID 1259378; active = well fitted inhibition curve with a large enough effect in the signal ratio in the repeat runs, not every such curve was filed as active; the % refers to the signal ratio)
How it was run: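 ER-beta-UAS-bla HEK293T (GripTite) cells in 2% charcoal-stripped FBS medium were preincubated 6 hr at 37C, dosed with compound, then stimulated with 1 nM E2 (final) for 16 hr; beta-lactamase reporter read by B/G FRET fluorescence after 2 hr substrate loading.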

Measured: Potency

Nc1ccccc1S(=O)(=O)O
not listed: [16] | [17] | [18] | [19] | [20]
inactive: all other assays above

O=c1cc(CO)occ1O
not listed: [12] | [19] | [20]
inactive: all other assays above

c1ccc(CC2=NCCN2)cc1
not listed: [12] | [19] | [20]
inactive: all other assays above

Cc1ccc(Cl)cc1Cl
not listed: [11] | [14] | [20]
inactive: all other assays above

CCC=O
not listed: [4] | [14] | [16] | [18] | [19]
inactive: all other assays above

CCSC(=O)N(CC(C)C)CC(C)C
not listed: [18] | [19] | [20]
inactive: all other assays above

CCC(=O)OC(C)c1ccccc1 (stereo not given)
not listed: [14] | [19] | [20]
inactive: all other assays above

CCOC(=O)c1cccc(N)c1
not listed: [11] | [19] | [20]
inactive: all other assays above

CC(=O)CC(C)(C)C1CCCCC1
not listed: [6] | [8] | [9] | [12] | [17] | [20]
inactive: all other assays above

N=C(N)c1ccccc1
not listed: [16] | [20]
inactive: all other assays above

CC1=CC(C)C(C=O)CC1 (stereo not given)
active: [12] 4.9 µM
not listed: [4] | [13] | [20]
inactive: all other assays above

O=C(O)CCCc1ccccc1
not listed: [10] | [13] | [16] | [20]
inactive: all other assays above

CN1CCC(=C2c3ccccc3CC(=O)c3sccc32)CC1
not listed: [15] | [18] | [19] | [20]
inactive: all other assays above

C=CCOCC(CC)(CO)COCC=C
not listed: [14] | [16] | [17] | [19] | [20]
inactive: all other assays above

CCCCC(CC)COC(=O)c1ccccc1O (stereo not given)
not listed: [6] | [17] | [20]
inactive: all other assays above

c1cnc(N2CCN(Cc3ccc4c(c3)OCO4)CC2)nc1
not listed: [11] | [20]
inactive: all other assays above

NCCc1cnc[nH]1
not listed: [4] | [14] | [16]
inactive: all other assays above
